Results from PubChem BioAssay AID1533 (PCMD, 2009).
In all, about 160,000 compounds went through this assay and about 45 (0.03%) were called active. Shown is part of a subset that was picked to be rich in actives. A number with no mark means an inactive call. Cut-off read from the data, not from the text of the source: active = inhibition mostly above about 34% (no sharp cut-off); inconclusive = no clear call, values can overlap the other calls; inactive = mostly below about 22%.

Biological target: dTDP-4-dehydrorhamnose reductase (Mycobacterium tuberculosis (strain ATCC 25618 / H37Rv)) + dTDP-4-dehydrorhamnose 3,5-epimerase (Mycobacterium tuberculosis (strain ATCC 25618 / H37Rv)) (UniProt P9WH09+P9WH11)
Assay: M. tuberculosis RmlC/RmlD coupled enzyme inhibitors, primary screen, biochemical, compound mixtures, 384-well, from 1536-well plates (AID 1533)
Conditions: RmlC+RmlD coupled enzyme assay, percent inhibition; primary screen in compound mixtures; at 3.6 µM; active compounds read high

Sequence of dTDP-4-dehydrorhamnose reductase (Mycobacterium tuberculosis (strain ATCC 25618 / H37Rv)) + dTDP-4-dehydrorhamnose 3,5-epimerase (Mycobacterium tuberculosis (strain ATCC 25618 / H37Rv)) (P9WH09 whole entry, looked up): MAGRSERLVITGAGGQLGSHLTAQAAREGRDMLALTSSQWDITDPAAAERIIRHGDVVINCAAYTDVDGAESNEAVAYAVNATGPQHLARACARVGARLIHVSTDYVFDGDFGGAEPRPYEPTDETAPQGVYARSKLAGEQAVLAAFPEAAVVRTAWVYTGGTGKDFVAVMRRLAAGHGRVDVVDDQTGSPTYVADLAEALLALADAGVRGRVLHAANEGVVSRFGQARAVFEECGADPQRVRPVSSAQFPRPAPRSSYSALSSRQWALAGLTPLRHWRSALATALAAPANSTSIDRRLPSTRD
Sequence of dTDP-4-dehydrorhamnose reductase (Mycobacterium tuberculosis (strain ATCC 25618 / H37Rv)) + dTDP-4-dehydrorhamnose 3,5-epimerase (Mycobacterium tuberculosis (strain ATCC 25618 / H37Rv)) (P9WH11 whole entry, looked up): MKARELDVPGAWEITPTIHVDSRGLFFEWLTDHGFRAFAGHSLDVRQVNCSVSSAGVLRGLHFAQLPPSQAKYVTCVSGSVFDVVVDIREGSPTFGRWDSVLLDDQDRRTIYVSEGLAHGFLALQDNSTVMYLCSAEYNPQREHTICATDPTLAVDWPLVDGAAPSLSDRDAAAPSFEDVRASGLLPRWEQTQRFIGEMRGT

Row | Compound | inhibition
1 | O=S(=O)(NC(=S)Nc1ccccc1)c1ccc(F)cc1 | -3.25%
2 | Fc1cccc2ncnc(OCc3ccccc3)c12 | 3.36%
3 | Cc1ccc(/C=C/C(=O)O)cc1S(=O)(=O)N1CCC(Cc2ccccc2)CC1 | -14%
4 | COC(=O)c1sc(SC)c(S(=O)(=O)C(C)C)c1N/N=C(\C#N)S(=O)(=O)c1ccccn1 | 26.5%
5 | CCOc1ccc(CCN2C(=O)c3cccnc3C2=O)cc1OCC | 3.14%
6 | O=C1COc2ccc(C(=O)COC(=O)C3CC(O)CN3S(=O)(=O)c3ccc(Cl)cc3)cc2N1 (configuration not stated) | -2.3%
7 | C/C(=C\c1ccco1)CN1CCC(N2CCC(C(=O)N3CCOCC3)CC2)CC1 | 3.12%
8 | CCOC(=O)COc1nc(C)cc(C(F)(F)F)c1C#N | 2.06%
9 | CC(=O)c1sc(NC(=O)C2=NN(c3ccccc3)C(=O)CC2)nc1C | -9.61%
10 | O=C(Nc1nc2ccc([N+](=O)[O-])cc2s1)c1ccncc1 | 8.08%
11 | CCN(CC)c1ccc(NC(=O)C2CCC(CNc3c(N4CCCC4)c(=O)c3=O)CC2)c(C)c1 (configuration not stated) | 6.36%
12 | C/C(=N\NC(=S)NCc1ccccc1)C1CCCCC1 | 5.23%
13 | COc1cc(N/C=C2\CC(=O)NC(C)=C2C#N)cc(OC)c1OC | -11.2%
14 | COC(=O)c1ccccc1N=Nc1c(C)[nH][nH]c1=O | -10.6%
15 | C=CCc1cccc2cc(C(=O)NC3CCCC3)c(=O)oc12 | 3.42%
16 | CCOC(=O)c1ccc(S(=O)(=O)N(CCO)Cc2cc3cc(OC)c(OC)cc3[nH]c2=O)cc1 | -8.54%
17 | CN(C)C(=O)c1nc2ccc(Cl)cn2c1CNCc1cccc(OC(F)(F)F)c1 | 10.5%
18 | CCOC(=O)c1sc(NC(=O)CSc2n[nH]c(CC)n2)nc1C | -5.04%
19 | COc1ccc(CCN2C(=O)N(c3ccc(OC)cc3)C(=O)C2CC(=O)Nc2ccc(OC)cc2)cc1 (configuration not stated) | -9.07%
20 | O=C1[C@@H]2C(c3cccnc3)=NO[C@@H]2C(=O)N1c1ccc(Cl)cc1Cl | 13.9%
21 | C/C(=N\NC(=O)c1nc(C)cc(C)n1)c1ccccc1 | -2.86%
22 | O=C1/C(=C/c2coc3ccc(O)cc3c2=O)SC(=S)N1c1ccccc1 | -8.54%
23 | CC(=O)NC(CC(=O)Nc1nccs1)c1ccccc1 (configuration not stated) | 3.67%
24 | CNC(=O)C(NC(=O)c1ccccc1)=C(C)C | 3.15%
25 | C=CCC1(C#N)C(=S)NC(C)=C(C(=O)OCC)C1c1ccccc1 (configuration not stated) | -2.23%
26 | CCN(CC)S(=O)(=O)c1ccc(NC(=O)c2cccnc2Cl)c(NC(=O)c2cccnc2Cl)c1 | 9.89%
27 | COc1ccc(NC(=O)C2CCC(CNc3c(N4CCCCC4)c(=O)c3=O)CC2)c(OC)c1 (configuration not stated) | 1.5%
